Usually inhibition stands for the relative decrease from the control value, in per cent.

A short description of test [1]: antimalarial activity against Dd2 strain (AID 2302;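 active means growth inhibition above 50% at the single 2 µM test dose, taken to imply half-maximal potency below 2 µM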;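 further: 0% = DMSO untreated growth and 100% = chloroquine plus artemisinin killed control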). The note with it: P. falciparum Dd2 in RBCs, LDH growth readout, 72 h; at 2 µM; active compounds read high.
Test [2] in a line: HepG2 cytotoxicity, primary screen, cytotoxicity control for P. falciparum antimalarial project, cell-based, ATP luminescence (AID 2303;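 active means inhibition above 50%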;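 further: 0% = DMSO wells and 100% = digitonin-killed cells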). The note with it: HepG2 viability, 24-48 h, at 10 µM, active compounds read high.
Test [3] addresses L-lactate dehydrogenase (Plasmodium falciparum (isolate CDC / Honduras)) (UniProt Q27743). Briefly: PfLDH activity inhibition – cell lysate, 3D7 strain, counter-screen for P. falciparum growth inhibition project (AID 2304).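 Further: 0% = vehicle and 100% = reference inhibitor.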 The note with it: P. falciparum 3D7 crude extract, LDH APAD/NBT absorbance; at 2 µM; active compounds read high.
Test [4] can be described thus: inhibition of 3D7 malaria parasite growth – strain 3D7 (AID 2306).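 Further: 0% = DMSO wells and 100% = chloroquine plus artemisinin control wells.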 The note with it: P. falciparum 3D7 erythrocytic growth, LDH absorbance, 72 h; at 2 µM; active compounds read high.
Test [5] addresses Calcium-dependent protein kinase 1 (Plasmodium falciparum (isolate 3D7)) (UniProt P62344). Briefly: PfCDPK1 kinase inhibitors, biochemical, TCAMS library (AID 1159585; cut-off not given, nearly all actives have IC50 up to about 0.98 µM;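 further: inhibitors leave more ATP so luminescence rises with inhibition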). The note with it: recombinant PfCDPK1, Kinase-Glo ATP depletion luminescence. On the technique in general: Kinase-Glo reads ATP consumption through a luciferase reaction.
The target in test [6] is Plasmodium falciparum protein kinase 6 (PK6, PF3D7_1337100) (UniProt Q8IDW1). Briefly: PfPK6 kinase inhibitors, biochemical, TCAMS library (AID 1159586). The note with it: recombinant PfPK6, Kinase-Glo ATP depletion luminescence.
The target in test [7] is Protein kinase 7 (PK7), Plasmodium falciparum 3D7 (PF3D7_0213400) (UniProt Q7YTF7). Briefly: inhibition of Plasmodium PK7 catalytic activity – biochemical, TCAMS antimalarial set, Kinase-Glo luminescence (AID 1159587). The note with it: recombinant PfPK7, Kinase-Glo ATP depletion luminescence.
The target in test [8] is Calcium-dependent protein kinase 4 (Plasmodium falciparum (isolate 3D7)) (UniProt Q8IBS5). Kind of test: PfCDPK4 kinase inhibitors, biochemical, TCAMS library (AID 1159588; cut-off not given, nearly all actives have IC50 up to about 0.91 µM). To be noted: recombinant PfCDPK4, Kinase-Glo ATP depletion luminescence.

Unmarked numbers belong to inactive results. For some assays here: Entries with a potency or affinity are not part of this list. The source made the active and inactive calls. Unless noted, how the calls were made is not given here.

Chain of Plasmodium falciparum protein kinase 6 (PK6, PF3D7_1337100) (Q8IDW1 1-305): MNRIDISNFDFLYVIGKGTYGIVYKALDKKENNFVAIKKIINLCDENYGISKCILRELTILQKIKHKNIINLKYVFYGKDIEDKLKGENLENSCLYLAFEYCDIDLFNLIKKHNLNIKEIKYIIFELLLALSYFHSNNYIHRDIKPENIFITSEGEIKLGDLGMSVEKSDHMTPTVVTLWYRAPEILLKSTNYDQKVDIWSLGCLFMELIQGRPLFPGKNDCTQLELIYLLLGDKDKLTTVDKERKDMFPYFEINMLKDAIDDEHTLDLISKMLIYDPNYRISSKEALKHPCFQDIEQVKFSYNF
Chain of Calcium-dependent protein kinase 4 (Plasmodium falciparum (isolate 3D7)) (Q8IBS5 whole entry, looked up): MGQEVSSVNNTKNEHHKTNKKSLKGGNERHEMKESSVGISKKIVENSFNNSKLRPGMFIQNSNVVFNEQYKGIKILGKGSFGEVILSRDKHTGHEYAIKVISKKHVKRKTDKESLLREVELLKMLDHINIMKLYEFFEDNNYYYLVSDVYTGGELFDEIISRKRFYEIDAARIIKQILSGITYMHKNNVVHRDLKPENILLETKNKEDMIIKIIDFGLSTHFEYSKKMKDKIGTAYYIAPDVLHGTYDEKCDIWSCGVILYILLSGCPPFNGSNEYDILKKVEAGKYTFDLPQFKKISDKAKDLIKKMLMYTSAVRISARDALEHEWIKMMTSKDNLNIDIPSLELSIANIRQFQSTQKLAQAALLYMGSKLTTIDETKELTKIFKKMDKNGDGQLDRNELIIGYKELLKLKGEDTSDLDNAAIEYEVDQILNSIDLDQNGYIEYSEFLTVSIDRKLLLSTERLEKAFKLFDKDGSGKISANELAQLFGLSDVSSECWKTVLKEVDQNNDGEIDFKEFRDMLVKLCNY
Chain of L-lactate dehydrogenase (Plasmodium falciparum (isolate CDC / Honduras)) (Q27743 whole entry, looked up): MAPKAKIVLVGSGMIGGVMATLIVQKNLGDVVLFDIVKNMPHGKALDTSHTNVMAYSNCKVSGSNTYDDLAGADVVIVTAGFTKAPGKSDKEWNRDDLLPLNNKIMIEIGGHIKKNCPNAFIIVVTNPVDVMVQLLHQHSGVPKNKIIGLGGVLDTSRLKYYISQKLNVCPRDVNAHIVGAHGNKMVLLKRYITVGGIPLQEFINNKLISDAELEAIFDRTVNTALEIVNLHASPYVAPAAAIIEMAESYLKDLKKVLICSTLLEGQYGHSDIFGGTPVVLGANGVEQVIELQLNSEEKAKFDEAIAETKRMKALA
Chain of Calcium-dependent protein kinase 1 (Plasmodium falciparum (isolate 3D7)) (P62344 whole entry, looked up): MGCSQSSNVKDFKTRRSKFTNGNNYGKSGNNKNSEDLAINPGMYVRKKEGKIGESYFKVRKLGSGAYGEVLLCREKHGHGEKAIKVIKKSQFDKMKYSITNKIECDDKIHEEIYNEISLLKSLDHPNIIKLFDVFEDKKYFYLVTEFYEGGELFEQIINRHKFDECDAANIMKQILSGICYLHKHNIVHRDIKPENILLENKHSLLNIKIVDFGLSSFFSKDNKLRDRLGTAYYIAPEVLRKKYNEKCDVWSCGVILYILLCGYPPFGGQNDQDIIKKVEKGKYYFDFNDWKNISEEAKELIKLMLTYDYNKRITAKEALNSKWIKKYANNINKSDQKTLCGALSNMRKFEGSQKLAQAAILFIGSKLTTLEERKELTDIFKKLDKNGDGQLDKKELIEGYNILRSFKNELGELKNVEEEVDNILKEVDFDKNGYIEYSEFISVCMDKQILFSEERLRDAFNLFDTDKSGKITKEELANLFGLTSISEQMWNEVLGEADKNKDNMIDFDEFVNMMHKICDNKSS
Chain of Protein kinase 7 (PK7), Plasmodium falciparum 3D7 (PF3D7_0213400) (Q7YTF7 1-343): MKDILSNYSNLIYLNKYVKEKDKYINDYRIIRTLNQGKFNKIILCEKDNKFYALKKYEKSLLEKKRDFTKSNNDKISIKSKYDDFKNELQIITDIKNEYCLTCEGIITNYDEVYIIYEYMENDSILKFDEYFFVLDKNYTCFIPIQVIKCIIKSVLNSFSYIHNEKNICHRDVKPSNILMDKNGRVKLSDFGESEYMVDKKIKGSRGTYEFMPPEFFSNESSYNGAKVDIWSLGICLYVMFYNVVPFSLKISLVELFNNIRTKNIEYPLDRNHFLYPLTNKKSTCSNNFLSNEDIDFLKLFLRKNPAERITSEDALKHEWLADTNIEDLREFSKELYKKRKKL

As to `NC(N)=NN=Cc1c2ccccc2c(Cl)c2ccc(Cl)cc12`, the growth inhibition in test [1] was 89% (active); in test [4], 98% (active). Also, the figures for the inhibition in test [2] and in test [3] were 97% (active) and 8%, respectively. In addition, the result in test [5], in test [6], in test [7] and in test [8] was inactive.

Consider `CC(C)c1ccc(S(=O)(=O)N(c2ccc3c(c2)OCO3)C2CCN(Cc3ccccc3)C2)cc1` (configuration not stated), for which the values for the growth inhibition in test [1] and in test [4] were 92% (active) and 100% (active), respectively. Moreover, the values for the inhibition in test [2] and in test [3] were 1% and 0%, respectively. For the same compound, the outcome in test [5], in test [6], in test [7] and in test [8] was inactive.

Regarding `CCCC(C)N(Cc1ccc(C(C)(C)C)cc1)C(=O)c1ccc(OC)cc1` (configuration not stated), the figures for the growth inhibition in test [1] and in test [4] were 98% (active) and 100% (active), respectively. Further, the inhibition in test [2] is 7%; in test [3], -2%. Further, the result in test [5], in test [6], in test [7] and in test [8] was inactive.

As to `COc1ccc(CCc2ccc(-c3c(C)[nH]c(C)c(Cl)c3=O)cc2)cc1`, the growth inhibition in test [1] was 97% (active); in test [4] it was 98% (active). Further, the inhibition is -3% in test [2] and 3% in test [3]. Moreover, the outcome in test [5], in test [6], in test [7] and in test [8] was inactive.

Regarding `O=C(Nc1ccccc1)N(Cc1ccccc1-c1cccc(CNCc2ccc3c(c2)OCO3)c1)C1CCN(Cc2ccccc2)CC1`, the growth inhibition in test [1] is 64% (active); in test [4], 101% (active). Moreover, the inhibition in test [2] is 35%; in test [3], 1%. In addition, the result in test [5], in test [6], in test [7] and in test [8] was inactive.

On to `COc1cc(CNCCCNc2nc3ccsc3c(=O)[nH]2)c2[nH]cc(Cl)c2c1`, for which the results for the growth inhibition in test [1] and in test [4] were -2% and 96% (active), respectively. Further, the inhibition is 29% in test [2] and 2% in test [3]. The outcome in test [5], in test [6], in test [7] and in test [8] was inactive.

Take `CC1CCCCN1CCCNc1nc(NCc2ccccc2)c2ccccc2n1` (configuration not stated): the growth inhibition in test [1] was 14%; in test [4] it was 95% (active). In addition, the figures for the inhibition in test [2] and in test [3] were 24% and 0%, respectively. The result in test [5], in test [6], in test [7] and in test [8] was inactive.

With `O=C(/C=C/c1c[nH]c2ccccc12)NCCCCCN1CCC(c2c[nH]c3ccccc23)CC1`, the growth inhibition in test [1] was 0%; in test [4] it was 96% (active). Further, the values for the inhibition in test [2] and in test [3] were 20% and 5%, respectively. Further, the outcome in test [5], in test [6], in test [7] and in test [8] was inactive.

As to `O[C@@H](c1ccccc1)[C@@H]1CN(CCc2ccccc2)CC[C@@]1(O)c1ccccc1`, the growth inhibition is 92% (active) in test [1] and 97% (active) in test [4]. For the same compound, the inhibition in test [2] and in test [3] was -2% throughout. The outcome in test [5], in test [6], in test [7] and in test [8] was inactive.

Turning to `COc1cc(CNc2ccc(N3CCCC3)cc2)cc(Cl)c1OC`, the growth inhibition was 94% (active) in test [1] and 100% (active) in test [4]. The inhibition in test [2] was 41%; in test [3], 1%. The outcome in test [5], in test [6], in test [7] and in test [8] was inactive.

Regarding `COc1ccccc1Cn1ccnc1SCC(=O)Nc1cc(C(F)(F)F)ccc1Cl`, the growth inhibition in test [1] is 97% (active); in test [4], 96% (active). Further, the values for the inhibition in test [2] and in test [3] were 12% and 1%, respectively. Besides, the result in test [5], in test [6], in test [7] and in test [8] was inactive.

`c1ccc(-n2ncc(CNCc3ccc(-c4ccc(-c5nc6ccccc6[nH]5)s4)cc3)n2)cc1`: the growth inhibition in test [1] was 46%; in test [4], 93% (active). Moreover, the inhibition in test [2] is 27%; in test [3], 4%. The result in test [5], in test [6], in test [7] and in test [8] was inactive.

With `Cc1cccc2c3c([nH]c12)C1(CCN(Cc2ccccc2)CC1)NC(C(=O)NCc1ccccc1)C3` (configuration not stated), the growth inhibition in test [1] is 8%; in test [4], 81% (active). Moreover, the inhibition in test [2] is -4%; in test [3], -2%. In addition, the outcome in test [5], in test [6], in test [7] and in test [8] was inactive.

With `Cc1cc(NC(=O)c2cccs2)ccc1OC1CCN(Cc2ccc(C#N)cc2)C1` (configuration not stated), the growth inhibition in test [1] is 61% (active); in test [4] it was 82% (active). Moreover, the inhibition in test [2] is 13%; in test [3], -2%. Further, the result in test [5], in test [6], in test [7] and in test [8] was inactive.

For `COc1cc2nc(NCCCOC(C)C)n3nc(-c4ccccc4)nc3c2cc1OC`, the figures for the growth inhibition in test [1] and in test [4] were 97% (active) and 94% (active), respectively. In addition, the inhibition in test [2] is -3%; in test [3], -1%. Also, the result in test [5], in test [6], in test [7] and in test [8] was inactive.

As to `CCOc1ccnc(=O)[nH]1`, the figures for the growth inhibition in test [1] and in test [4] were 95% (active) and 97% (active), respectively. Further, the inhibition in test [2] is -4%; in test [3] it was 5%. The outcome in test [5], in test [6], in test [7] and in test [8] was inactive.

For the compound `COc1ccc(CN2CCCN(Cc3cccc(C(=O)Nc4ccc(C)c(F)c4)c3)CC2)cc1`, the growth inhibition in test [1] is 10%; in test [4] it was 83% (active). Besides, the inhibition in test [2] was 49%; in test [3] it was -3%. Besides, the result in test [5], in test [6], in test [7] and in test [8] was inactive.

Consider `Cc1ccc(O)c(C(=O)c2cnc3c(c2)c(-c2ccc(F)cc2)c(C#N)c(=O)n3C)c1`, for which the figures for the growth inhibition in test [1] and in test [4] were 56% (active) and 93% (active), respectively. Further, the inhibition in test [2] was 17%; in test [3] it was 2%. The outcome in test [5], in test [6], in test [7] and in test [8] was inactive.

For the compound `CC(CN(C)C)C(=O)Nc1ccc(-c2csc(-c3nc4ccccc4[nH]3)c2)cc1` (configuration not stated), the growth inhibition in test [1] is 19%; in test [4] it was 84% (active). In addition, the inhibition in test [2] was 28%; in test [3] it was -4%. Moreover, the result in test [5], in test [6], in test [7] and in test [8] was inactive.

The values above are taken from PubChem BioAssay.
